Sampled rows, rich in hits. Any-hit rate of the full collection: about 2.5%.
MBD2 DNA inh: inhibitors of human MBD2 binding to methylated oligonucleotide; Q9UBB5; TR-FRET; inhibition, % at 4.4 µM; 0.31% of 370,000 active; in the data active = inhibition above about 13%
UHRF1 binding: human UHRF1 methylated DNA binding inhibitors; UHRF1 binding to methylated oligo, TR-FRET; AID 687016; 0.75% of 370,000 active; inhibition, % at 4.4 µM; in the data active = inhibition above about 21%;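 note: UHRF1 SRA domain binding a hemimethylated CpG hairpin DNA probe; 0% = median of test compound wells and 100% = reference inhibitor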
LEDGF integ inh: blocks HIV-1 LEDGF/p75-dependent DNA integration. 0.64% of 370,000 active. AID 743269. TR-FRET IN-LEDGF/p75 DNA integration, Eu/Cy5. inhibition, % at 3.7 µM;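 active = inhibition above the screen-wide mean plus 3 SD, cut at about 13% in these data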;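 note: signal is the Cy5 over europium emission ratio at 671 and 618 nm; 0% = plate median of compound wells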
PRMT1 inh: inhibitors of human PRMT1; recombinant PRMT1, activity-based probe fluorescence polarization; inhibition, % at 2.79 µM; 1.3% of 370,000 active; AID 652257;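 active = inhibition above about 21% made by adding two undisclosed values, limit read from the data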
Target sequence (Q99873 whole entry, looked up): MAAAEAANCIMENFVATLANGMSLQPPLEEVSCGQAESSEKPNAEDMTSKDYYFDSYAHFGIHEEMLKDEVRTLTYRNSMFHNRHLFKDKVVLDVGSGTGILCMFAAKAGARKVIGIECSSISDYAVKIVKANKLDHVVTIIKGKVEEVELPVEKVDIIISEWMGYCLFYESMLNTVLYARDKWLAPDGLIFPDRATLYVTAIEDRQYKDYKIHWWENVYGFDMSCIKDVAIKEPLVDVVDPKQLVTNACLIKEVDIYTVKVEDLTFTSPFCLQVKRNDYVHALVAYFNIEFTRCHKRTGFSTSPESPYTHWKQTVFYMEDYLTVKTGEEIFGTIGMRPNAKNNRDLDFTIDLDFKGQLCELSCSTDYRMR
IN multimer act: counter-screen for LEDGF/p75 integration inhibitors: HIV-1 integrase multimerization activators. shares compounds with LEDGF integ inh. TR-FRET HIV-1 integrase multimerization, biochemical. activation, % at 7.7 µM. 17% of 2,000 active; in the data active = activation above about 8.9%
TR-FRET interf: counter-screen for LEDGF/p75 integration inhibitors: TR-FRET optical interference. shares compounds with LEDGF integ inh. TR-FRET optical interference counterscreen, HIV-1 IN multimerization. inhibition, % at 7.7 µM. 2,000 tested, under 10 active;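 active = inhibition above the mean over all tested compounds plus 3 SD, which no compound reached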;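 note: 0% = integrase with antibodies and DMSO and 100% = antibodies without integrase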
LEDGF integ conf: confirmation of HIV-1 LEDGF/p75-dependent integration inhibitors; 36% of 2,000 active; AID 1053136; inhibition, % at 3.7 µM; shares compounds with LEDGF integ inh; TR-FRET LEDGF/p75-dependent HIV-1 integration, biochemical; in the data active = inhibition above about 14%
* hit, by the source's call; · = no result given.

SMILES	MBD2 DNA inh	UHRF1 binding	LEDGF integ inh	PRMT1 inh	IN multimer act	TR-FRET interf	LEDGF integ conf
COC(=O)[C@]12CCCCC=C1N(Cc1cccc3ccccc13)C(=O)[C@H](CC(=O)N1CCCCC1)C2	2	13	82*	-4	0	-1	3
O=C(/C=C/c1ccco1)Nc1ccccc1C(=O)O	4	24*	17*	17	1	-3	33*
CCCCC[C@@H](C)N1C[C@H](COCc2ccccc2)Oc2cc(N3CC[C@H](N(C)C)C3)ccc2S1(=O)=O	-3	0	16*	0	0	-2	-2
Cc1ccc(NC(=O)C(C)OC(=O)CCNS(=O)(=O)c2ccc(C)cc2)cc1 (configuration not stated)	-3	-1	-2	-1	·	·	·
Cn1nnnc1SCC(=O)N1CCN(c2ccc(Cl)cc2)CC1	2	-1	57*	0	1	-3	2
O=C(N/N=C/c1ccco1)C1CC1(c1ccccc1)c1ccccc1 (configuration not stated)	-2	-1	-4	-3	·	·	·
Cc1ccc(/C=C2/CNC/C(=C/c3ccc(C)cc3)C2=O)cc1	3	2	92*	5	3	-11	7
O=C(CCCN1C(=O)/C(=C\c2ccco2)SC1=S)Nc1ccc2ccccc2c1	2	0	1	4	·	·	·
CCC(CNc1cc(OC)cc2cccnc12)NC1CCCCC1 (configuration not stated)	-16	9	58*	32*	6	-22	76*
CCN(CC)c1ccc(N=Cc2ccc(N(CC)CC)cc2O)cc1	-7	-2	15*	24*	6	-22	-6
Cc1noc(/C=C/N(C)C)c1S(=O)(=O)N1CCCC(C(=O)Nc2ccc3c(c2)OCO3)C1 (configuration not stated)	1	0	15*	-6	-1	6	-4
Cn1nnnc1SCC(=O)N1CCCCC1	8	20	-1	0	·	·	·
COc1cc(C(=O)NC(=S)NCc2ccncc2)cc(OC)c1OC	-3	-1	4	-9	·	·	·
O=C1CC(NS(=O)(=O)c2ccc3ccccc3c2)CN1c1ccccc1 (configuration not stated)	-4	-1	56*	-2	4	-21	4
Oc1ccc(N=Nc2ccccc2-c2nn[nH]n2)c(O)c1	-5	-4	19*	19	18*	-64	9
Cn1c(N)c(C(=O)COC(=O)c2cc(-c3ccco3)nc3ccccc23)c(=O)n(C)c1=O	10	19	29*	22*	22*	-78	62*
CCOC(=O)/C(=C/C1=CC(=C/N(C)C)/C(=O)O1)C(C)=O	-8	-7	-1	-18	·	·	·
COc1ccc(-c2c(-c3cc(OC)cc(OC)c3)n(C)c3ccc(-c4ccc(OC)nc4)cc23)cc1	3	1	19*	-5	1	-5	-5
CSCCNC(=O)C1(C)CCN1C(=O)c1sccc1C (configuration not stated)	-3	0	1	0	·	·	·
COc1cc(/C=N/Nc2nncn2/N=C/c2ccc(O)c(OC)c2)ccc1O	2	10	48*	5	7	-24	-6
Cc1ccc(S(=O)(=O)c2nc(-c3ccco3)oc2SC(C)C)cc1	-8	1	16*	4	3	-14	2
COc1cccc(-n2c(SCc3cc(=O)oc4cc(O)c(O)cc34)nc3ccccc3c2=O)c1	7	15	27*	10	14*	-50	72*
O=C(CSCc1ccccc1Cl)NCCSc1ccccn1	-7	-1	6	-7	·	·	·
Cc1ccc(Cl)cc1NC(=O)C1CCCN1S(=O)(=O)c1ccc(-c2ccc(=O)[nH]n2)s1 (configuration not stated)	-4	-3	3	-2	·	·	·
CN(C)S(=O)(=O)c1ccc2[nH]cc(/C=C/c3nc4ccccc4c(=O)n3-c3ccccc3)c2c1	3	4	0	0	·	·	·
SMILES	MBD2 DNA inh	UHRF1 binding	LEDGF integ inh	PRMT1 inh	IN multimer act	TR-FRET interf	LEDGF integ conf
Clc1ccc2oc(-c3ccccc3)nc2c1	2	9	19*	1	6	-20	4
O=C(N/N=C\c1ccc(F)cc1)c1ccc(F)cc1	4	0	-3	4	·	·	·
Cc1cc(C)nc(NS(=O)(=O)c2ccc(NC(=O)C3(c4ccc([N+](=O)[O-])cc4)CCCC3)cc2)n1	-1	2	2	-1	·	·	·
COc1ccc(S(=O)(=O)N2CCN(c3ccccc3)CC2)cc1OC	7	1	-2	3	·	·	·
CC(=O)Nc1ccc(S(=O)(=O)Nc2nc3ccccc3nc2Nc2ccc3ccccc3c2)cc1	0	0	-2	0	·	·	·
Oc1cc(Nc2ccccc2)cc2cccnc12	-4	-4	3	1	·	·	·
COc1cccc(-c2cc(CNC(=O)[C@H]3O[C@@H](n4ccc(=O)[nH]c4=O)[C@H](O)[C@@H]3O)no2)c1	-4	-3	1	-2	·	·	·
O=C(COC(=O)c1c(F)cccc1F)NCc1ccc2c(c1)OCO2	1	1	2	-5	·	·	·
COCCNC(=O)C(c1ccncc1)N(C(=O)c1sc(C)nc1C)c1cccc(C)c1 (configuration not stated)	2	3	-2	-3	·	·	·
COc1ccccc1C(=O)Nc1cc(C)on1	-6	-2	3	-4	·	·	·
COc1ccc(/C=C/C(=O)N2CCCc3ccccc32)cc1	0	-2	21*	-1	9.5*	-34	19*
O=C(Cn1cc(COc2ccccc2[N+](=O)[O-])nn1)c1ccc(O)cc1	-3	1	-1	5	·	·	·
CCN(CCO)c1ccc(NC(=S)Nc2cccc(S(=O)(=O)N(C)C)c2)cc1	-3	0	24*	9	5	-18	6
CN(C)S(=O)(=O)c1cccc(C(=O)N/N=C\c2ccccc2)c1	-1	2	-3	0	·	·	·
Cc1ccc(CN2CCN(C(=O)CCN3C(=O)c4ccccc4C3=O)CC2)cc1	4	3	79*	1	-1	3	2
COC(=O)C[C@H]1CC[C@@H]2[C@@H](COc3ccc(NS(=O)(=O)c4ccccc4Cl)cc3C(=O)N2C)O1	2	-1	0	0	·	·	·
O=c1c(C=NCCCO)c(-c2ccccc2)[nH]n1-c1nc2ccccc2s1	-4	-2	21*	-3	-1	6	-2
CC(=O)N1CCC(N(C(=O)Nc2c(F)cccc2F)C(C)C)CC1	-1	-1	20*	-1	0	-1	-1
COC(=O)[C@]1(C)N[C@H](CN(C)C(=O)Nc2ccccc2)[C@@H]2C(=O)N(C)C(=O)[C@@H]21	1	-2	0	-3	·	·	·
COc1ccc(OC)c(/C=C2\SC(=S)N(Cc3cccnc3)C2=O)c1	1	1	2	1	·	·	·
O=C1C2C(C(=O)N1/N=C/c1cc([N+](=O)[O-])c(O)cc1O)C1C=CC2C12CC2 (configuration not stated)	2	15	18*	2	7	-37	20*
CC(=O)c1ccc(OC2(C)CCN(Cc3ccc4c(c3)OCCO4)C2)cc1 (configuration not stated)	3	1	15*	3	-3	17	-5
